In all, about 65,000 compounds went through this assay and about 2,100 (3.2%) showed an effect of 50% or more. The median lay at about -52%. For the sample, strong results were picked, then their nearest neighbours and some compounds at random.
Test system: Plasmodium falciparum
Assay: Screen against P. falciparum Asexual Blood Stage (ABS), at 5uM
Assay type: functional, Dd2
Details: tested at 5 uM

Compound	INHIBITION [%]
O=C(NCC1CC1)[C@H]1C[C@H]2OCC[C@H]2N(CCc2ccccc2)C1	-62.8
CC(=O)Nc1nc(C(=O)NCCOc2ccc(C)cc2)cs1	-4.82
O=C(CN1CCCC1c1cccs1)N1CCc2sccc2C1 (stereo unspecified)	3.62
Cn1nccc1C(=O)Nc1cc(C(F)(F)F)c[nH]c1=O	56.5
O=C(CCc1ccccn1)N1CCCC(n2cncn2)C1 (stereo unspecified)	-46.3
COc1ccc(C2=Nn3c(CCN)nnc3-c3ccccc3C2)cc1	32.1
CCN(C)S(=O)(=O)NCC1CCN(Cc2ccccc2C)CC1	11.6
Cc1cc(C)c(CNC(=O)N(C)Cc2ccc3c(c2)OCO3)c(=O)[nH]1	-71.6
CCNC(=O)C1(Cc2ccc(-c3ccccc3)cc2)CCCNC1 (stereo unspecified)	27.7
Cc1sc2nc(CCN)nc(N3CCS(=O)(=O)CC3)c2c1C	-119
O=C(NCC1(O)CCOC1)NCC1(c2ccccc2Cl)CCC1 (stereo unspecified)	-90.2
COc1ccccc1OC1CN(C(=O)C(c2ccc(F)cc2)N(C)C)C1 (stereo unspecified)	3.3
O=C(CN1C[C@@H]2CC[C@H]1CN(Cc1ccccn1)C2)NCc1cccs1	68.4
Cc1noc(C)c1CC(=O)N1CCCN(C)c2ccc(Cl)cc21	-70.5
Cc1n[nH]c(C)c1C1COCCN1C(=O)Cc1ccccc1F (stereo unspecified)	-105
Cn1cc(CNC2CCCOc3c(Cl)cccc32)cn1 (stereo unspecified)	20.3
Cc1nc(C2CCCNC2)cc(N(C)CCc2cn[nH]c2)n1 (stereo unspecified)	-151
O=C(C1CCC1)N1C[C@@H]2CN(Cc3ccncc3)C(=O)[C@@H]2C1	-74.3
N#CCCCOc1cccnc1NC(=O)Cc1ccccc1F	-150
COc1cccc(CN2CCCC2c2cncc(Nc3nncs3)n2)c1 (stereo unspecified)	-8.54
c1cncc(-c2nccc(CN3CCCC3)n2)c1	-151
Cc1cc(NC(=O)NCc2ccncc2)ccc1OC(C)C	-62

Compound	INHIBITION [%]
COc1c(CNCc2ccc(Cn3cccn3)cc2)c(C)nn1C	14.8
Clc1ccc(CN(CCN2CCOCC2)Cc2cccnc2)c(Cl)c1	35.4
Cc1cc(CN(C)C(C(=O)O)c2ccc(C(C)(C)C)cc2)on1 (stereo unspecified)	-96.1
Cn1nc(C2CCCN(Cc3ccc(F)c(F)c3)C2)c2nccnc21 (stereo unspecified)	23.4
CN1CCCN(C(=O)NCc2ccccc2Cn2cncn2)CC1	-93.1
CCc1cc(C(=O)N2CCCC(Cc3ccc(NC)nn3)C2)on1 (stereo unspecified)	-89.6
Cc1nc(C)n(CC2CCCN2Cc2cn3ccsc3n2)n1 (stereo unspecified)	-20.5
COCC1(C(=O)N[C@H]2CN(c3nnc(C)s3)C[C@@H]2C2CC2)CCC1	-176
CN(C)Cc1ccc(C(=O)N2CCCC(COc3ccc(F)cc3)C2)o1 (stereo unspecified)	17.1
Cc1ccc(CN2CCOC3(CCCN(c4cccc(F)c4)C3)C2)o1 (stereo unspecified)	51.6
CC(C)(C)n1ncc2c1CCCC2NCc1cccc2c1OCO2 (stereo unspecified)	56.8
CCN1CCn2c(C)cnc2C12CCN(C(=O)CC(C)C)CC2	-55.6
Cc1cnn(CC(C)NCc2ccc(OCC(N)=O)cc2)c1 (stereo unspecified)	-49.9
OC1(CNCc2ccc(F)c(C(F)(F)F)c2)CCOC1 (stereo unspecified)	-1.68
CCc1ccc(CN2CCC(CNS(=O)(=O)C3CC3)C2)nc1 (stereo unspecified)	19.1
Cc1nn(C)c(N2CCOCC2)c1CNCc1ccc(Cl)s1	53
CN(C)CC(=O)N1CCCC1c1cncc(Oc2ccc(F)cc2)n1 (stereo unspecified)	61.2
CN(Cc1ccco1)[C@@H]1CN(Cc2ccoc2)C[C@@H]2CCCO[C@@H]21	60.3
O=C1NCCN1C1CCN(Cc2nc(-c3ccsc3)no2)CC1	-14.4
CCOc1ncnc2c1CCN(C(=O)NCc1cccnc1)CC2	-58.1
Cc1ccc(N(CCC#N)C(=O)CN2CCCC2c2cccs2)cc1 (stereo unspecified)	13.3
Cc1n[nH]c(C2CN(C(=O)c3ccco3)CCO2)n1 (stereo unspecified)	-132

Compound	INHIBITION [%]
Cc1c[nH]c(C2COCCN2C(=O)c2n[nH]c(=O)c3ccccc23)n1 (stereo unspecified)	-96.3
Cc1ccc(C(C)N(C)Cc2nc3c(cnn3C)c(=O)[nH]2)s1 (stereo unspecified)	50
CCN1CC2(CNCCN(C(=O)Nc3ccccc3)C2)CC1=O (stereo unspecified)	53.7
CC(C)(C#N)c1ccccc1CN1CCC(N2CCCC2=O)CC1	-50.6
Cc1oc(-c2ccsc2)nc1CN1CCCC(c2ccnn2C)C1 (stereo unspecified)	-72.5
Cc1ccc(N2CC[C@H]3O[C@@H](C(=O)N4CCCO4)CC[C@H]32)nn1	-24.1
N[C@H]1CN(S(=O)(=O)c2ccccc2)C[C@@H]1C1CC1	-0.57
Cc1ccc(CN(C)C(=O)CNC(C)(C)c2noc(C(C)(C)C)n2)o1	-62.5
CN(C(=O)Cn1nc(-c2ccccc2)ccc1=O)C1CCS(=O)(=O)C1 (stereo unspecified)	-30.2
CCc1c(-c2ccccc2)nc2c(c(C)c(C)n2CCN(C)C)c1N	67.6
Cc1ccc(-c2nn(-c3cccc(F)c3)cc2CN(C)CCO)o1	50.5
COCCOCC1(CNC(=O)c2ccc(OC)cc2)C[C@@H](O)[C@@H](O)C1 (stereo partly specified)	-102
Cc1nc(CN2CCC3(CC2)CC(=O)N(C)c2ccccc23)cs1	-87.3
CN1CCCC[C@@H]2[C@H]1[C@@H](c1ccccc1)CCN2C(=O)c1ccccc1	-15.8
c1csc(C(CNCc2cccc3c2OCO3)N2CCOCC2)c1 (stereo unspecified)	40.2
CN(CCOCC(F)(F)F)CC1CCN(CCO)CC1	19.4
COCCOCC(=O)NC1CCN(c2ccccn2)CC1	-16.8
Cn1ccnc1CN1CCC(F)(F)C2(CCN(c3cccnc3)C2)C1 (stereo unspecified)	60.4
COCC(=O)NCc1cnc(C)nc1-c1cn(C)c2ccc(OC)cc12	-88.7
c1nc(CCNc2nc(C3CC3)nc3c2CCNCC3)c[nH]1	-79.3
CC(=O)c1cc(CN2C[C@@H]3CC[C@H]2CN(S(=O)(=O)N(C)C)C3)cs1	-60.2
CC1(C)CN=C(N2CCN(CCCN3CCOCC3)CC2)S1	-67.2

Compound	INHIBITION [%]
CC(=O)NCc1nn(C)c2c1CN(Cc1ccsc1)C2	-24.6
Cn1nccc1-c1ncc2c(c1C(=O)O)CCN(Cc1ccccc1)C2	-41.8
CC(NC(=O)NCCCN(C)S(C)(=O)=O)c1ccc(F)cc1 (stereo unspecified)	-109
CCS(=O)(=O)N1CCCC2(COCCN(c3ccccn3)C2)C1 (stereo unspecified)	-1.4
CCn1nnc2c1C(COCC(=O)N(C)C)CN(Cc1ccoc1)C2 (stereo unspecified)	-97.7
CCN(CC)CCn1cnc(-c2ccccc2)c1-c1cnn(CC)c1	20.8
O=C(Nc1cccnc1-n1cccn1)N1CCCC(N2CCCC2)C1 (stereo unspecified)	26.8
COc1ccccc1-c1ncc(CN2C[C@@H](N(C)C)[C@H](C(C)C)C2)s1	54.7
O=C1N(Cc2cccc(F)c2F)CCCC1(O)CNCc1ccccn1 (stereo unspecified)	4.26
Cc1ccc(CN(CCCn2ccnc2)Cc2c[nH]cn2)s1	21.2
Cc1cc(N(C)C)nc(N(C)Cc2csc(C)n2)n1	51.4
O=C1NCc2ccccc2CC12CCCN(CCCc1ccccc1)C2 (stereo unspecified)	39.2
Cc1noc(C)c1CN1CCN(c2ccnc(-c3ccccc3)n2)CC1	-33.7
O=S(=O)(C1CC1)N1CCC2(COCc3cnc(NCC4CC4)nc32)C1 (stereo unspecified)	-35.7
COCCN1CCC2(CC1)CC(NC(=O)CC1CC1)c1ccccc1O2 (stereo unspecified)	-92.9
Cc1nc2c(c(NCCCN3CCOCC3)n1)CCN(C)C2	-73.4
CCc1cc(N2CCS(=O)(=O)CC2)n2nc(C)c(C)c2n1	-16.5
Cc1ncc(CN2CC[C@@](C)(O)[C@H](Oc3cccc(F)c3)C2)cn1	-18.7
CC(=O)N1CCCN(Cc2ccon2)c2ccccc21	-22.6
CNS(=O)(=O)c1cccc(C(C)NCc2cccc(C)c2C)c1 (stereo unspecified)	69.7
COc1ccc2c(c1)CC(C1CCOCC1)N(C(=O)c1cnccn1)C2 (stereo unspecified)	-108
Cc1cc2nc(C(C)C)cc(NC(C)c3nncn3C3CCCC3)n2n1 (stereo unspecified)	-49.8

Compound	INHIBITION [%]
Cc1ccsc1CN(CCN(C)C)Cc1ccccn1	58.9
COc1ccc(C(=O)C2CCCN(c3cc(C#N)ccn3)C2)cc1F (stereo unspecified)	-126
COc1ccc(CCN2CCCC(CN(C)Cc3[nH]cnc3C)C2)cc1 (stereo unspecified)	-4.52
CCS(=O)(=O)Nc1ccc2oc(C)c(C(=O)OC)c2c1	-54.7
Cc1cc(-c2cnc(N3CCC(C(N)=O)CC3)nc2C(C)C)on1	-7.12
Cc1ccc2c(c1)CN(C(=O)c1ccccc1F)C(CN(C)C)CO2 (stereo unspecified)	50.4
CC(O)(CN1CCC2(CC1)OCCO2)c1cccc(C(F)(F)F)c1 (stereo unspecified)	-7.98
COc1c(CNCc2ccccc2CO)c(C)nn1C	-2.62
NC(=O)C1CCN(C(=O)NC2CCN(CC3CCCC3)C2)CC1 (stereo unspecified)	-53.5
COc1c(CNC2CCCOc3ccccc32)c(C(C)C)nn1C (stereo unspecified)	52.2
CN1CCC(Oc2ccc(-n3ccnc3-c3ccncc3)cc2)CC1	-17
O=C(c1cnco1)N1CCC(Cc2ccc3ncccc3c2)CC1	67.4
O=C1N(Cc2ccc(F)c(F)c2)CCCC12CCN(C1CCCCC1)C2 (stereo unspecified)	60.9
Cc1ncc(CN(C)CCO)c2cc(C(=O)c3ccc(Br)cc3)oc12	49.9
COc1ccc2c(c1)OCC(CNC1CCc3nc(C)nn3C1)=C2 (stereo unspecified)	-98
Cc1cc(C(=O)N2CCN(C)CC2)nn1CC(=O)NCc1cccs1	-139
COCCN(C(=O)c1ccccn1)c1nc2c(s1)CCc1c-2cnn1C	6.99
CN(c1ccc(Cl)c(C(=O)NCCCN2CCOCC2)c1)S(C)(=O)=O	-93.1
